{
  "source": "the supplement of paper PMC8728848",
  "binders": {"B1": {"name": "B160 (Bifidobacterium sp) (protein)", "chain": "MVSHNKRIVAALAAVAAMGIGLAGCGGSDTAGDTKSGSDGGVVNITYMHRLPDSEGMTLVNDIVAKWNKEHPNIQVKATKFDGNAADMIKKLETDVKAGNAPDLAQVGYAEVPEVFTKGLLQDVTDEAAKYKDDFASGPFALMQVDGKTYGLPQDTGPLTYFYNAAEFEKLGITVPKTADELIETAKKTAAQGKYIMTFTPDEAMMMMSGQAGASGPWYKVDGNSWVVNTQTKGSKAVADVYQQLIDNKAALTNPRWDASFDNSIQSGQLIGTVAAAWEAPLFIDSAGGTGAGEWKVTQLGDWFGNGTKTGANGGSGVAVLKGSKHPAEAMEFLDWFNTQVDDLVSQGLVVAATTADAKTPQKWSDYFSGQDVMAEFKTANDNMGDFTYMPGFSAVGAAMKQTAAKAADGSAKVSDVFDTAQKTSVDTLKNLGLSVKE"}},
  "assay_in_all_cases": "glycan array binding signal (z-score within array); higher = stronger binding",
  "details_in_all_cases": "glycan notation: IUPAC condensed, linker removed",
  "key": {"[1]": {"biological_target": "GalNAc(b1-4)GlcNAc(b1-3)GalNAc(b1-4)GlcNAc", "outline": "(§1)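 Arrays were curated from the Consortium for Functional Glycomics database, 3228 in total, and kept only where the protein sequence was available. Binding is expressed as a within-array Z-score. This score was averaged across arrays of the same protein sequence at different concentrations or buffers and across linkers, and negative values can be read as non-binding.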"}, "[2]": {"biological_target": "GalNAc3S(b1-4)[Fuc(a1-3)]GlcNAc", "outline": "as §1"}, "Glc(a1-4)Glc": {"biological_target": "Glc(a1-4)Glc", "outline": "as §1"}, "[3]": {"biological_target": "GlcNAc(b1-2)[GlcNAc(b1-6)]Man(a1-6)[GlcNAc(b1-4)][GlcNAc(b1-2)Man(a1-3)]Man(b1-4)GlcNAc(b1-4)GlcNAc", "outline": "as §1"}, "[4]": {"biological_target": "GlcNAc(b1-3)Gal(b1-4)GlcNAc(b1-3)Gal(b1-4)GlcNAc(b1-3)Gal(b1-4)GlcNAc(b1-2)[GlcNAc(b1-3)Gal(b1-4)GlcNAc(b1-3)Gal(b1-4)GlcNAc(b1-3)Gal(b1-4)GlcNAc(b1-6)]Man(a1-6)[GlcNAc(b1-3)Gal(b1-4)GlcNAc(b1-3)Gal(b1-4)GlcNAc(b1-3)Gal(b1-4)GlcNAc(b1-2)Man(a1-3)]Man(b1-4)GlcNAc(b1-4)[Fuc(a1-6)]GlcNAc", "outline": "as §1"}, "[5]": {"biological_target": "GlcNAc(b1-3)Gal(b1-4)GlcNAc(b1-6)[GlcNAc(b1-3)Gal(b1-3)]GalNAc", "outline": "as §1"}, "GlcNAc(b1-3)GalNAc": {"biological_target": "GlcNAc(b1-3)GalNAc", "outline": "as §1"}, "GlcNAc(b1-3)Man": {"biological_target": "GlcNAc(b1-3)Man", "outline": "as §1"}, "[6]": {"biological_target": "GlcNAc(b1-3)[GlcNAc(b1-4)][GlcNAc(b1-6)]GlcNAc", "outline": "as §1"}, "[7]": {"biological_target": "GlcNAc(b1-4)GlcNAc(b1-4)GlcNAc", "outline": "as §1"}, "Kdn(a2-3)Gal(b1-3)GlcNAc": {"biological_target": "Kdn(a2-3)Gal(b1-3)GlcNAc", "outline": "as §1"}, "[8]": {"biological_target": "Man(a1-2)Man(a1-2)Man(a1-3)Man", "outline": "as §1"}, "[9]": {"biological_target": "Neu5Ac(a2-3)Gal(b1-3)GalNAc", "outline": "as §1"}, "[10]": {"biological_target": "Neu5Ac(a2-3)Gal(b1-3)GlcNAc(b1-6)GalNAc", "outline": "as §1"}, "[11]": {"biological_target": "Neu5Ac(a2-3)Gal(b1-3)[Neu5Ac(a2-6)]GlcNAc(b1-3)[Fuc(a1-3)[Gal(b1-4)]GlcNAc(b1-6)]Gal(b1-4)Glc", "outline": "as §1"}, "Neu5Ac(a2-3)Gal(b1-4)Glc": {"biological_target": "Neu5Ac(a2-3)Gal(b1-4)Glc", "outline": "as §1"}, "[12]": {"biological_target": "Neu5Ac(a2-3)Gal(b1-4)[Fuc(a1-3)]GlcNAc(b1-3)Gal(b1-4)GlcNAc", "outline": "as §1"}, "[13]": {"biological_target": "Neu5Ac(a2-6)Gal(b1-4)GlcNAc(b1-2)Man(a1-6)[Gal(b1-4)GlcNAc(b1-2)Man(a1-3)]Man(b1-4)GlcNAc(b1-4)GlcNAc", "outline": "as §1"}, "[14]": {"biological_target": "Neu5Ac(a2-6)Gal(b1-4)GlcNAc(b1-2)[Neu5Ac(a2-6)Gal(b1-4)GlcNAc(b1-6)]Man(a1-6)[Neu5Ac(a2-6)Gal(b1-4)GlcNAc(b1-2)Man(a1-3)][GlcNAc(b1-4)]Man(b1-4)GlcNAc(b1-4)GlcNAc", "outline": "as §1"}, "[15]": {"biological_target": "Neu5Ac(a2-6)Gal(b1-4)GlcNAc(b1-3)Gal(b1-4)GlcNAc(b1-3)Gal(b1-4)GlcNAc", "outline": "as §1"}, "[16]": {"biological_target": "Neu5Ac(a2-6)GalNAc(b1-4)GlcNAc", "outline": "as §1"}, "Neu5Ac(a2-8)Neu5Ac": {"biological_target": "Neu5Ac(a2-8)Neu5Ac", "outline": "as §1"}, "[17]": {"biological_target": "Neu5Gc(a2-3)Gal(b1-3)GlcNAc", "outline": "as §1"}},
  "note": "The full list was thinned out, with the strongest signals kept by preference.",
  "data": [
    {"binder": "B1", "values": [
      {"measurement": "glycan array binding signal (z-score)", "setting": "[1]", "result": -0.191},
      {"measurement": "glycan array binding signal (z-score)", "setting": "[2]", "result": -0.117},
      {"measurement": "glycan array binding signal (z-score)", "setting": "Glc(a1-4)Glc", "result": -0.177},
      {"measurement": "glycan array binding signal (z-score)", "setting": "[3]", "result": -0.149},
      {"measurement": "glycan array binding signal (z-score)", "setting": "[4]", "result": -0.094},
      {"measurement": "glycan array binding signal (z-score)", "setting": "[5]", "result": -0.164},
      {"measurement": "glycan array binding signal (z-score)", "setting": "GlcNAc(b1-3)GalNAc", "result": -0.154},
      {"measurement": "glycan array binding signal (z-score)", "setting": "GlcNAc(b1-3)Man", "result": -0.156},
      {"measurement": "glycan array binding signal (z-score)", "setting": "[6]", "result": -0.174},
      {"measurement": "glycan array binding signal (z-score)", "setting": "[7]", "result": -0.167},
      {"measurement": "glycan array binding signal (z-score)", "setting": "Kdn(a2-3)Gal(b1-3)GlcNAc", "result": -0.172},
      {"measurement": "glycan array binding signal (z-score)", "setting": "[8]", "result": -0.159},
      {"measurement": "glycan array binding signal (z-score)", "setting": "[9]", "result": -0.204},
      {"measurement": "glycan array binding signal (z-score)", "setting": "[10]", "result": -0.161},
      {"measurement": "glycan array binding signal (z-score)", "setting": "[11]", "result": -0.173},
      {"measurement": "glycan array binding signal (z-score)", "setting": "Neu5Ac(a2-3)Gal(b1-4)Glc", "result": -0.173},
      {"measurement": "glycan array binding signal (z-score)", "setting": "[12]", "result": -0.165},
      {"measurement": "glycan array binding signal (z-score)", "setting": "[13]", "result": -0.136},
      {"measurement": "glycan array binding signal (z-score)", "setting": "[14]", "result": -0.14},
      {"measurement": "glycan array binding signal (z-score)", "setting": "[15]", "result": -0.145},
      {"measurement": "glycan array binding signal (z-score)", "setting": "[16]", "result": -0.167},
      {"measurement": "glycan array binding signal (z-score)", "setting": "Neu5Ac(a2-8)Neu5Ac", "result": -0.174},
      {"measurement": "glycan array binding signal (z-score)", "setting": "[17]", "result": -0.189}
    ]}
  ]
}
